Source: PubChem BioAssay AID1159580 (chemical genetic matrix, 2015)
Screen size: about 5,500 compounds; about 2,000 (36%) were called active. Roughly 18% stayed inconclusive and do not appear here. No stated cut-off is given here; in the data, active means normalized growth mostly below about 0.91 (no sharp cut-off); inconclusive means no clear call, values can overlap the other calls; inactive means mostly above about 0.92. The list shows a part of the results.

Experiment: chemical genetic growth profiling, strain panel (AID 1159580);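 further: tested at 20 µM; growth read once vehicle control cultures reached saturation at 30 °C; 1 = growth at the plate median or of vehicle wells; lower values mean less growth of the strain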
Conditions: growth OD

Measured: normalized growth

CCOc1ccc2c(c1)C(C)=CC(C)(C)N2
inactive: S. cerevisiae deletion strains, locus YJR043C, strain POL32, hits give low values 0.979 | S. cerevisiae deletion strains, locus YJR075W, strain HOC1, hits give low values 0.975 | S. cerevisiae deletion strains, locus YKL009W, strain mrt4, hits give low values 0.988 | S. cerevisiae deletion strains, locus YKL068W, hits give low values 0.989 | S. cerevisiae deletion strains, locus YKL085W, strain MDH1 (second series), hits give low values 0.987 | S. cerevisiae deletion strains, locus YKL085W, strain MDH1, hits give low values 0.987 | S. cerevisiae deletion strains, locus YKL160W, strain elf1, hits give low values 0.996 | S. cerevisiae deletion strains, locus YKL190W, strain CNB1, hits give low values 0.997 | S. cerevisiae deletion strains, locus YKR001C, strain vps1, hits give low values 0.976 | S. cerevisiae deletion strains, locus YKR026C, strain gcn3, hits give low values 0.979 | S. cerevisiae deletion strains, locus YKR091W, strain srl3, hits give low values 0.98 | S. cerevisiae deletion strains, locus YLL001W, strain dnm1, hits give low values 1 | S. cerevisiae deletion strains, locus YLL026W, hits give low values 0.986 | S. cerevisiae deletion strains, locus YLL041C, strain sdh2, hits give low values 0.989 | S. cerevisiae deletion strains, locus YLR027C, strain aat2, hits give low values 1.01 | S. cerevisiae deletion strains, locus YLR039C, strain RIC1, hits give low values 0.997 | S. cerevisiae deletion strains, locus YLR058C, strain SHM2, hits give low values 0.984 | S. cerevisiae deletion strains, locus YLR102C, strain apc9, hits give low values 0.992 | S. cerevisiae deletion strains, locus YLR221C, strain rsa3, hits give low values 1 | S. cerevisiae deletion strains, locus YLR258W, strain gsy2, hits give low values 0.997 | S. cerevisiae deletion strains, locus YLR262C, strain YPT6 (second series), hits give low values 0.981 | S. cerevisiae deletion strains, locus YLR262C, strain YPT6, hits give low values 0.969 | S. cerevisiae deletion strains, locus YLR268W, strain sec22, hits give low values 0.924 | S. cerevisiae deletion strains, locus YLR320W, strain mms22, hits give low values 0.982 | S. cerevisiae deletion strains, locus YLR330W, strain CHS5, hits give low values 1 | S. cerevisiae deletion strains, locus YLR342W, strain FKS1 (second series), hits give low values 0.999 | S. cerevisiae deletion strains, locus YLR342W, strain FKS1, hits give low values 0.987 | S. cerevisiae deletion strains, locus YLR357W, strain rsc2, hits give low values 0.963 | S. cerevisiae deletion strains, locus YLR370C, strain arc18, hits give low values 0.998 | S. cerevisiae deletion strains, locus YLR371W, strain rom2, hits give low values 0.976 | S. cerevisiae deletion strains, locus YLR384C, strain iki3, hits give low values 0.989 | S. cerevisiae deletion strains, locus YLR418C, strain cdc73, hits give low values 0.983 | S. cerevisiae deletion strains, locus YML016C, strain PPZ1, hits give low values 0.984 | S. cerevisiae deletion strains, locus YML032C, strain rad52, hits give low values 0.977 | S. cerevisiae deletion strains, locus YML120C, strain ndi1, hits give low values 1 | S. cerevisiae deletion strains, locus YML124C, strain tub3, hits give low values 0.989 | S. cerevisiae deletion strains, locus YMR058W, strain fet3, hits give low values 0.988 | S. cerevisiae deletion strains, locus YMR078C, strain ctf18, hits give low values 0.972 | S. cerevisiae deletion strains, locus YMR125W, strain sto1, hits give low values 0.981 | S. cerevisiae deletion strains, locus YMR129W, hits give low values 0.991 | S. cerevisiae deletion strains, locus YMR205C, strain PFK2, hits give low values 0.987 | S. cerevisiae deletion strains, locus YMR223W, strain ubp8, hits give low values 0.998 | S. cerevisiae deletion strains, locus YMR231W, strain pep5, hits give low values 0.963 | S. cerevisiae deletion strains, locus YMR263W, strain SAP30, hits give low values 0.981 | S. cerevisiae deletion strains, locus YMR307W, strain GAS1, hits give low values 0.971 | S. cerevisiae deletion strains, locus YNL067W, strain RPL9B, hits give low values 0.977 | S. cerevisiae deletion strains, locus YNL071W, strain lat1, hits give low values 0.991 | S. cerevisiae deletion strains, locus YNL128W, strain TEP1, hits give low values 0.99 | S. cerevisiae deletion strains, locus YNL153C, strain GIM3, hits give low values 0.98 | S. cerevisiae deletion strains, locus YNL209W, strain ssb2, hits give low values 0.994 | S. cerevisiae deletion strains, locus YNL233W, strain BNI4, hits give low values 0.978 | S. cerevisiae deletion strains, locus YNL248C, strain rpa49, hits give low values 0.986 | S. cerevisiae deletion strains, locus YNL250W, strain rad50, hits give low values 0.986 | S. cerevisiae deletion strains, locus YNL271C, strain bni1, hits give low values 0.968 | S. cerevisiae deletion strains, locus YNL298W, strain CLA4, hits give low values 0.974 | S. cerevisiae deletion strains, locus YNL307C, strain MCK1, hits give low values 0.985 | S. cerevisiae deletion strains, locus YNL322C, strain KRE1 (second series), hits give low values 0.984 | S. cerevisiae deletion strains, locus YNL322C, strain KRE1, hits give low values 0.993 | S. cerevisiae deletion strains, locus YNR049C, strain mso1, hits give low values 0.989 | S. cerevisiae deletion strains, locus YNR052C, strain pop2, hits give low values 1 | S. cerevisiae deletion strains, locus YOL006C, strain TOP1, hits give low values 0.841 | S. cerevisiae deletion strains, locus YOL012C, strain htz1 1.09 | S. cerevisiae deletion strains, locus YOL147C, strain pex11, hits give low values 0.98 | S. cerevisiae deletion strains, locus YOR001W, strain rrp6, hits give low values 1.01 | S. cerevisiae deletion strains, locus YOR061W, strain CKA2, hits give low values 0.981 | S. cerevisiae deletion strains, locus YOR069W, strain VPS5, hits give low values 0.984 | S. cerevisiae deletion strains, locus YOR070C, strain gyp1, hits give low values 0.995 | S. cerevisiae deletion strains, locus YOR080W, strain dia2, hits give low values 0.989 | S. cerevisiae deletion strains, locus YOR083W, strain WHI5, hits give low values 0.989 | S. cerevisiae deletion strains, locus YOR106W, strain vam3, hits give low values 1 | S. cerevisiae deletion strains, locus YOR136W, strain idh2, hits give low values 0.99 | S. cerevisiae deletion strains, locus YOR144C, strain elg1, hits give low values 0.992 | S. cerevisiae deletion strains, locus YOR184W, strain ser1, hits give low values 0.969 | S. cerevisiae deletion strains, locus YOR265W, strain rbl2, hits give low values 1.03 | S. cerevisiae deletion strains, locus YOR270C, strain vph1, hits give low values 1 | S. cerevisiae deletion strains, locus YOR290C, strain snf2, hits give low values 0.991 | S. cerevisiae deletion strains, locus YOR316C, strain cot1, hits give low values 0.983 | S. cerevisiae deletion strains, locus YPL051W, strain arl3, hits give low values 0.985 | S. cerevisiae deletion strains, locus YPL055C, strain LGE1, hits give low values 0.997 | S. cerevisiae deletion strains, locus YPL078C, strain atp4, hits give low values 1.02 | S. cerevisiae deletion strains, locus YPL106C, strain sse1, hits give low values 0.964 | S. cerevisiae deletion strains, locus YPL240C, strain hsp82, hits give low values 0.991 | S. cerevisiae deletion strains, locus YPL241C, strain CIN2, hits give low values 0.997 | S. cerevisiae deletion strains, locus YPR119W, strain clb2, hits give low values 0.984 | S. cerevisiae deletion strains, locus YPR141C, strain kar3, hits give low values 0.973 | S. cerevisiae deletion strains, locus YPR163C, strain tif3, hits give low values 0.978 | S. cerevisiae deletion strains, locus YPR167C, strain met16, hits give low values 0.987 | S. cerevisiae deletion strains, strain wtn01, hits give low values 0.967 | S. cerevisiae strains, strain wild type, hits give low values 0.996
